Compound activity (PubChem BioAssay)
Most compounds without a hit are left out; they make up all but 7.3% or so of the library.
FLuc counter: inhibits or activates purified firefly luciferase, miR-21 counter-screen | actives 6.9% (n = 360,000) | AID 588342 | purified FLuc, Km substrates, luminescence inhibition | Potency, µM (titrated, usually from 57.5 µM), actives largely listed as inhibitors; note: nearly all actives have a fitted effect of over 55% in size
Target sequence (P08659 whole entry, looked up): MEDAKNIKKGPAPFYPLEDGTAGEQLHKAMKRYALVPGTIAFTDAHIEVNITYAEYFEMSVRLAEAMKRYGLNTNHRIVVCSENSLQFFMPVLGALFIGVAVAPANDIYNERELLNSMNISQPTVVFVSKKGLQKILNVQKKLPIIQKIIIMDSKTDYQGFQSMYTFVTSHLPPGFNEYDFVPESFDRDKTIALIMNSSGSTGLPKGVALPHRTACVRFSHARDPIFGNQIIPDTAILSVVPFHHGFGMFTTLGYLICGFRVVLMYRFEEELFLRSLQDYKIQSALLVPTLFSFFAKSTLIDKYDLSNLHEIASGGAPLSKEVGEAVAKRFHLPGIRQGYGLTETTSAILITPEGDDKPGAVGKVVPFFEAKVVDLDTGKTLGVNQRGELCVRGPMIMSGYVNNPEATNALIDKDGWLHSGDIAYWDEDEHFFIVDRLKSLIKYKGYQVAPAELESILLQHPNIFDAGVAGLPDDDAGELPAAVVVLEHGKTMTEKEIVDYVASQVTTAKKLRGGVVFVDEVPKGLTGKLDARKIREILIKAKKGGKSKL
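Purified P. pyralis luciferase (10nM final) with 10uM D-luciferin and 10uM ATP (Km levels) in 50mM Tris acetate pH 7.5, 10mM Mg acetate, 0.01% Tween-20, 0.05% BSA; qHTS 6-point titration, ~60 µM downward; luminescence read.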
NPC1 prom act: NPC1 promoter activation; Potency, µM (top dose mostly 9.22 µM), usual class: activators; actives 2.4% (n = 320,000); Huh7 NPC1 promoter luciferase reporter, 24 h; note: nearly all actives have a fitted effect of over 60% in size
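Stably transfected Huh7 (NPC1 promoter→luciferase), 1500 cells/well in Opti-MEM + 10% FBS, 2 h settle, then compound 24 h at 37 °C. Luminescence after 10 min with Amplite reagent.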
ELG1 genotoxic: induces genotoxicity in HEK293T cells with luciferase-tagged ELG1; Potency, µM (doses to about 46 µM), hits mostly activators; HEK293T ELG1-luciferase reporter, luminescence, 16 h; actives 1.3% (n = 330,000); note: nearly all actives have a fitted effect of over 60% in size
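Step 1: seed 2,000 HEK293T ELG1-luciferase cells per well. Step 2: add compound or DMSO, incubate 16 hr at 37 °C. Step 3: ONE-Glo, 30 min at room temperature, read luminescence.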
uPA generation: cell surface uPA generation inhibition | cell surface uPA generation assay, qHTS | Potency, µM (top dose mostly 38.3 µM), most hits filed as inhibitors | actives 0.31% (n = 330,000); active = well fitted inhibition curve with a large enough effect; inconclusive = small, poorly fitted or top-dose-only effect; inactive = no such curve, though single readings can be large or run the other way; tested in mouse RAW 264.7 cells; note: nearly all actives have a fitted effect of over 55% in size
Rab9 prom act: activates the Rab9 promoter; Potency, µM (series often up to 9.22 µM), actives largely listed as activators; Huh7 Rab9 promoter-luciferase reporter, luminescence, 24 h; actives 2.8% (n = 320,000); note: nearly all actives have a fitted effect of over 60% in size
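Measured in stably transfected Huh7 cells bearing a Rab9 promoter–luciferase construct: 24 h compound treatment at 37 °C, followed by luminescence detection.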
SMN2 splice enh: increases expression of the SMN2 splice variant; Potency, µM (top dose mostly 46.1 µM), most hits filed as activators; HEK293 SMN2-luciferase splicing reporter, luminescence, 30-36 h; actives 2.8% (n = 210,000); note: nearly all actives have a fitted effect of over 55% in size
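qHTS luciferase splicing reporter: luminescence rises when SMN2 exon 7 is included in transfected HEK293 cells. Compound exposure lasted 30-36 h at 37C, with 4.5 mM final sodium butyrate as control, followed by a ONE-Glo read.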
Large screens that a line does not name were inactive. Unless noted, calls come from the whole dose curve; as a rule, active = well fitted curve in the direction sought with a large enough effect; inconclusive = small, poorly fitted or top-dose-only effect, or another doubt; inactive = no such curve, though single readings can be large; an effect the other way counts as inactive or inconclusive.

Cc1cc(C)nc(SCC(=O)c2ccc3c(c2)OCCO3)n1	none
COc1cccc(CNC(=O)c2cnc3sc(N4CCCC4)nn3c2=O)c1OC	none (no result: NPC1 prom act, ELG1 genotoxic, uPA generation, Rab9 prom act, SMN2 splice enh)
CN(C)S(=O)(=O)c1ccc(Cl)c(NC(=O)CN2C(=O)NC(C)(C3CC3)C2=O)c1 (configuration not stated)	uPA generation 5.6µM (no result: SMN2 splice enh)
CCOC(=O)C1=C(C)N=C2c3ccccc3C(=O)C2C1c1ccc(Cl)cc1 (configuration not stated)	none
CCCC(=O)Oc1ccc(-c2nccc(C(OC)OC)n2)cc1	FLuc counter 13µM, Rab9 prom act inconclusive
COC(=O)c1c(-c2cccs2)csc1NC(=O)COc1ccccc1	FLuc counter 6.7µM (no result: NPC1 prom act, ELG1 genotoxic, uPA generation, Rab9 prom act, SMN2 splice enh)
COc1cccc(C(=O)NCC(=O)OCc2cc(=O)n3nc(C)sc3n2)c1	none (no result: NPC1 prom act, ELG1 genotoxic, uPA generation, Rab9 prom act, SMN2 splice enh)
CC(=O)c1cccc(NC(=O)CCn2nc(C)c(S(=O)(=O)N3CCCCC3)c2C)c1	none (no result: NPC1 prom act, ELG1 genotoxic, uPA generation, Rab9 prom act, SMN2 splice enh)
O=C1N=c2ccccc2=C1c1sc(Nc2cccc(O)c2)nc1O	FLuc counter 19µM, uPA generation inconclusive (no result: SMN2 splice enh)
C=CCn1c(C)cc(C(=O)COC(=O)c2n[nH]c(=O)c3ccccc23)c1C	ELG1 genotoxic inconclusive (no result: FLuc counter, NPC1 prom act, Rab9 prom act, SMN2 splice enh)
Cc1cc(NC(=O)c2ccc(Cl)cc2Cl)no1	FLuc counter 8.5µM, NPC1 prom act 1.4µM, ELG1 genotoxic inconclusive, uPA generation inconclusive, Rab9 prom act 2.8µM (no result: SMN2 splice enh)
O=C(NCC1CCCO1)c1nn2cccnc2c1Cl (configuration not stated)	ELG1 genotoxic inconclusive, SMN2 splice enh 22.4µM
CCOC(=O)c1cnc2c(ccc3ccccc32)c1Nc1ccc(OCC)cc1	none (no result: NPC1 prom act, ELG1 genotoxic, uPA generation, Rab9 prom act)
CC(C)c1ccc(NC(=O)c2cnc3sc(N4CCOCC4)nn3c2=O)cc1	FLuc counter 1.9µM (no result: NPC1 prom act, ELG1 genotoxic, uPA generation, Rab9 prom act, SMN2 splice enh)
Cc1cccc(NC(=O)CSc2nc(=O)n(Cc3cccnc3)c3c2CCC3)c1	none (no result: NPC1 prom act, ELG1 genotoxic, uPA generation, Rab9 prom act, SMN2 splice enh)
C=CCNC(=O)c1ccc(NC(=O)C2=CSCCO2)cc1	FLuc counter 12µM, NPC1 prom act 0.89µM, ELG1 genotoxic inconclusive, uPA generation inconclusive, Rab9 prom act 0.79µM (no result: SMN2 splice enh)
COc1cccc(NC(=O)CSc2nnc(NC(=O)C3CC3)s2)c1	none (no result: SMN2 splice enh)
Cc1oncc1C(=O)Nc1ccc2ccccc2c1	FLuc counter 19µM, NPC1 prom act inconclusive, ELG1 genotoxic inconclusive, uPA generation inconclusive, Rab9 prom act inconclusive (no result: SMN2 splice enh)
Cc1cccn2c(=O)c(C(=O)NCCc3ccc(Cl)cc3)cnc12	FLuc counter 13µM (no result: NPC1 prom act, ELG1 genotoxic, uPA generation, Rab9 prom act, SMN2 splice enh)
Cc1ccc(S(=O)(=O)N2C[C@@H]3CCCC[C@@H]3[C@@H](C)[C@H]2c2cn(Cc3ccccc3)c3ncccc23)cc1	uPA generation 10µM (no result: FLuc counter, NPC1 prom act, Rab9 prom act, SMN2 splice enh)
Cc1ccc(Nc2cc(C(=O)NCc3cccs3)c3ccccc3n2)c(C)c1	FLuc counter inconclusive (no result: NPC1 prom act, ELG1 genotoxic, uPA generation, Rab9 prom act)
CCCCC/C=C\C/C=C\C/C=C\CCCCCCC(=O)NCCc1ccc(O)c(O)c1	none (no result: FLuc counter, NPC1 prom act, ELG1 genotoxic, uPA generation, Rab9 prom act)
c1ccc2oc(SCc3cn4ccccc4n3)nc2c1	FLuc counter 9.53µM, NPC1 prom act 1.41µM, ELG1 genotoxic 4.61µM, Rab9 prom act 1.12µM, SMN2 splice enh 14.1µM
CC(C)Oc1ccc(/C(O)=C2/C(=O)C(=O)N(CCN(C)C)C2c2cccs2)cc1 (configuration not stated)	none
CCOc1ccc(CNC(=O)CCCn2ccc3cc(S(=O)(=O)N4CCCC4)ccc32)cc1	FLuc counter 16.9µM (no result: SMN2 splice enh)
COc1ccccc1CC(=O)Nc1ccc2nc(Nc3cccc(Cl)c3)cc(C)c2c1	none (no result: NPC1 prom act, ELG1 genotoxic, uPA generation, Rab9 prom act, SMN2 splice enh)
c1cncc(-c2nc3cc4ccccc4cc3[nH]2)c1	FLuc counter 0.6µM, NPC1 prom act inconclusive, ELG1 genotoxic inconclusive, uPA generation inconclusive, Rab9 prom act 1.6µM, SMN2 splice enh 4µM
CC(=O)c1sc(N/N=C2\CC3CC2C(C)C3(C)C)nc1C (configuration not stated)	FLuc counter 13.5µM, NPC1 prom act inconclusive, ELG1 genotoxic inconclusive, Rab9 prom act inconclusive (no result: SMN2 splice enh)
Cc1ccnc(NCc2cc(C)ccc2O)c1	FLuc counter inconclusive (no result: SMN2 splice enh)
CC(=O)Nc1ccc(-c2csc(N3CCC(C(N)=O)CC3)n2)cc1	none (no result: NPC1 prom act, ELG1 genotoxic, uPA generation, Rab9 prom act, SMN2 splice enh)
CCOc1ccc(C(=O)Nc2ccc3c(c2)OCCO3)cc1OC	FLuc counter 2.69µM, NPC1 prom act inconclusive, ELG1 genotoxic 18.4µM, Rab9 prom act inconclusive, SMN2 splice enh 12.6µM (no result: uPA generation)
O=C(Nc1ccccc1C(=O)Nc1ccccc1)c1ccccc1Br	none (no result: FLuc counter, NPC1 prom act, ELG1 genotoxic, Rab9 prom act, SMN2 splice enh)
NS(=O)(=O)c1ccc(Nc2nc(-c3ccc(O)cc3)cs2)cc1	SMN2 splice enh inconclusive
